Inconclusive results are not listed. Calls of active or inactive are those of the source. Calls follow the shape of the dose curve; as a rule, active = well fitted cell-killing curve with a large enough effect; inconclusive = small, poorly fitted or top-dose-only effect, or effect the other way; inactive = no such curve, though single readings can be large or run the other way. Non-standard residues stand in square brackets, D forms with d. Residues, ends and D or L forms follow the SMILES beside them. Peptide text beside a SMILES is read from it. *: point of attachment. Sta = CC(C)C[C@H](N)[C@@H](O)CC(=O)O; Isovaleryl = CC(C)CC(=O)*
assay: Quantitative High-Throughput drug screen in 47 multiple myeloma cell lines against the NCATS MIPE library collection: PE2_PLB cell viability assay (AID 1919869); conditions: PE2_PLB myeloma cells viability, ATP luminescence, 48 h; series mostly up to 45.8 µM; viability (% of control): at the top concentration; also: nearly all actives have a fitted effect of over 35% in size
Summary of the method: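 500 cells/well per myeloma line exposed to pinned MIPE 4.0 compounds for 48 h at 37 °C, 5% CO2. Viability read as ATP by CellTiter-Glo luminescence, normalised to DMSO-only (100%) and media-only (0%) wells.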
Potency is read from the fitted curve at half-maximal effect.

SMILES | viability (% of control) | Potency
c1cnc2cc3c(cc2n1)C1CNCC3C1 | 103% (inactive) | –
CC1(C)C(=O)N(CCN2CCC(C(=O)c3ccc(F)cc3)CC2)c2ccccc21 | – | 23.5 µM (active)
Nc1cc(C(Cl)=C(Cl)Cl)c(S(N)(=O)=O)cc1S(N)(=O)=O | 95.7% (inactive) | –
COC(=O)[C@H](Cc1ccccc1)NC(=O)[C@@H](N)CC(=O)O (H-Asp-Phe-OMe) | 106% (inactive) | –
O=c1ccc2ccc(O)c(O)c2o1 | – | 13.2 µM (active)
Oc1ccc(-c2nc(-c3ccc(F)cc3)c(-c3ccncc3)[nH]2)cc1 | – | 26.4 µM (active)
CS(=O)(=O)OCCCCOS(C)(=O)=O | 108% (inactive) | –
O=C(NCCO[N+](=O)[O-])c1cccnc1 | 133% (inactive) | –
Cc1ccc(Nc2nccc(N(C)c3ccc4c(C)n(C)nc4c3)n2)cc1S(N)(=O)=O | – | 16.6 µM (active)
C[Se]CCC(N)C(=O)O (stereo not given) | 79.2% [at 92.2 µM] (inactive) | –
NS(=O)(=O)c1cc(C(=O)O)c(NCc2ccco2)cc1Cl | 92.9% (inactive) | –
Nc1nc(Cl)nc2c1ncn2[C@H]1C[C@H](O)[C@@H](CO)O1 | – | 14.8 µM (active)
COc1c(O)cc2c(c1O)[C@@H]1O[C@H](CO)[C@@H](O)[C@H](O)[C@H]1OC2=O | 93.3% (inactive) | –
Cc1cc(=O)c2c(O)c3c(O)cc(=O)c4c3c3c(cc(O)c1c23)C(C)(C)C=4O | – | 0.296 µM (active)
COc1cc2c(cc1OC)C1CC(=O)C(CC(C)C)CN1CC2 (stereo not given) | 111% (inactive) | –
CN(C)C(=O)[C@H](O)[C@H](Cc1ccccc1)NC(=O)c1cc2cc(Cl)ccc2[nH]1 | – | 2.64 µM (active)
CN1C(C(=O)Nc2ccccn2)=C(O)c2sccc2S1(=O)=O | 114% (inactive) | –
CC(C)CC(=O)N[C@H](C(=O)N[C@H](C(=O)N[C@@H](CC(C)C)[C@@H](O)CC(=O)N[C@@H](C)C(=O)N[C@@H](CC(C)C)[C@@H](O)CC(=O)O)C(C)C)C(C)C (Isovaleryl-VV[Sta]A[Sta]-OH) | 106% (inactive) | –
COC(=O)N[C@H](C(=O)N[C@@H](Cc1ccccc1)[C@@H](O)CN(Cc1ccc(-c2ccccn2)cc1)NC(=O)[C@@H](NC(=O)OC)C(C)(C)C)C(C)(C)C | 106% (inactive) | –
CN(C)[C@@H](CCOc1cccc2ccccc12)c1ccccc1 | – | 23.5 µM (active)
COc1cc2nc(N3CCN(C(=O)C4CCCO4)CC3)nc(N)c2cc1OC (stereo not given) | 107% (inactive) | –
CC(=O)NC[C@H]1CN(c2ccc(N3CCOCC3)c(F)c2)C(=O)O1 | 117% (inactive) | –
CC(C)[C@H](N)C(=O)OCCOCn1cnc2c(=O)[nH]c(N)nc21 | 107% (inactive) | –
O=C(O)c1cn(-c2ccc(F)cc2)c2cc(N3CCNCC3)c(F)cc2c1=O | 95% (inactive) | –
C[C@H](Cn1cnc2c(N)ncnc21)OCP(=O)(O)O | 112% (inactive) | –
CCCCCCCCCCCCCCCCCCCCCCO | 112% (inactive) | –
CC(=O)N1CCN(c2ccc(OC[C@H]3CO[C@](Cn4ccnc4)(c4ccc(Cl)cc4Cl)O3)cc2)CC1 | – | 14.8 µM (active)
CC1(C)CCC(C)(C)c2cc(NC(=O)c3ccc(C(=O)O)cc3)ccc21 | – | 20.9 µM (active)
CCC1=C(C)CN(C(=O)NCCc2ccc(S(=O)(=O)NC(=O)NC3CCC(C)CC3)cc2)C1=O (stereo not given) | 127% (inactive) | –
O=c1oc2cc(O)ccc2s1 | 90.8% (inactive) | –

From PubChem BioAssay (NCATS)
